SMILES strings stand for the structures. In all, about 10,000 compounds went through this assay and about 320 (3.2%) were called active. Rule as the data show it: active = CPE inhibition mostly above about 9.1% (no sharp cut-off); inactive = mostly below about 7.2%. What follows is part of a selection rich in actives, with near analogues and random picks from the rest.

The nature of the assay: antivirals protecting cells from dengue CPE – CPE readout, HTS (AID 540333). The following applies: Dengue virus CPE inhibition in host cells, at 20 µM; hits give high values.
Regarding `Cc1ccc(NC(=O)OCCN2CCN(S(=O)(=O)c3ccc(C)cc3)CCC2=O)cc1`, the CPE inhibition is 0.55% (inactive). Consider `COc1ccc(C(=O)N(CC2CCCO2)C(C(=O)NCCC(C)C)c2ccc(C)cc2)cc1OC` (stereo unspecified), for which the CPE inhibition result was “inactive”. Consider `CC(C)CN(CC(C)C)C(=O)CCCC(=O)N(CC(C)C)CC(C)C`, for which the CPE inhibition result was “inactive”. To `CCOC(=O)c1cccc(S(=O)(=O)N2CCCC2)c1` belongs 0.06% (inactive); to `COc1cc(/C=C2\C(=O)N(c3ccccc3)N=C2C)ccc1Oc1ccc([N+](=O)[O-])cc1[N+](=O)[O-]`, 12.3% (active); to `CCOc1ccc(-c2cn(-c3cccc(SC)c3)c(=O)[nH]2)cc1`, 0.42% (inactive). As for `Cc1ccnc(NC(=S)NC(=O)c2cncc(Br)c2)c1`, the CPE inhibition was 0.165% (inactive). In the case of `CCN1C(=O)[C@H]2[C@@H](c3ccc(C)cc3)N3C(=O)N(c4ccccc4)C(=O)[C@@]3(CC)[C@H]2C1=O`, the CPE inhibition result was “inactive”. With `O=C(CCSCCc1ccccn1)Nc1c(F)c(F)c(F)c(F)c1F`, the CPE inhibition entry was “inactive”. For `C/C(=N\NC(=O)c1ccccc1-n1cccc1)C1CC1`, the CPE inhibition is 0.14% (inactive).

For `CC1CCC(=NNc2ccc(C(F)(F)F)cc2[N+](=O)[O-])CC1` (stereo unspecified), the CPE inhibition is 0.085% (inactive). Take `CCOC(=O)[C@H]1[C@H]2COc3ccc(Cl)cc3[C@@H]2N2C(=O)c3cc(C)ccc3NC(=O)[C@@]12C`: the CPE inhibition was 12.9% (active). To `CCN(CC)c1ccc(/C=N/NC(=S)NCc2ccccc2)c(O)c1` belongs “inactive”; to `Cc1ccc(/C=C2\SC(=S)N(CCCC(=O)Nc3nccs3)C2=O)cc1`, 0.46% (inactive). On to `COc1cccc(C(Nc2ccccn2)c2c(NC(=O)c3ccco3)sc(C)c2C)c1` (stereo unspecified), for which the CPE inhibition is 31% (active). With `CC(C)N(C(=O)COC(=O)CNC(=O)c1ccc(Br)cc1)c1ccccc1`, the CPE inhibition entry was “inactive”.

Turning to `COC(=O)c1ccccc1NC(=S)N(Cc1ccc2c(c1)OCO2)Cc1cc2ccc(OC)cc2[nH]c1=O`, the CPE inhibition is 23.8% (active).

For `CCC(C)NC(=S)N1CCN(C(c2ccccc2)c2ccccc2)CC1` (stereo unspecified), the CPE inhibition was 11% (active). As to `COc1ccc(C2C3CCCCC3(O)CCN2C(=O)c2cccs2)cc1` (stereo unspecified), the CPE inhibition is 2.42% (inactive). As to `COc1ccccc1NCc1ccc([N+](=O)[O-])s1`, the CPE inhibition result was “inactive”.

For the molecule `C[C@]12C(=O)N(c3ccc(C(F)(F)F)cc3)C(=O)N1[C@H]1c3ccccc3OC[C@@H]1[C@H]2c1ccccc1`, the CPE inhibition was 11.2% (inactive). Turning to `CCOC(=O)N1CCN(C(=O)c2ccc(-n3c(C)ccc3C)cc2)CC1`, the CPE inhibition was 0.68% (inactive). For `NC(=O)C1(NC(=O)[C@@H]2CC3(CC(c4cccc(NC(=O)[C@@H]5CCC(=O)N5)c4)=NO3)CN2C(=O)c2cnccn2)CC1` (stereo partly specified), the CPE inhibition was 0.745% (inactive). `Cc1ccc2[nH]c(=O)cc(C(=O)OCC(=O)c3ccccc3)c2c1`: the CPE inhibition entry was “inactive”. On to `COc1ccc(NC(=O)CCC(=O)OCc2ccc(Br)cc2)cc1`, for which the CPE inhibition was 0.265% (inactive). With `Nc1ccc(-n2nnnc2CN2CCOCC2)cc1`, the CPE inhibition was 0.25% (inactive). Take `Cc1ccc(OCC(=O)Nc2cc(S(=O)(=O)N3CCCCC3)ccc2C)c([N+](=O)[O-])n1`: the CPE inhibition was 3.06% (inactive).

For `Fc1ccc2nc(Nc3nc4c(F)cc(F)cc4s3)sc2c1`, the CPE inhibition was 1.16% (inactive). Turning to `Cc1ccc(NC(=S)N2CCN(C)CC2)c(C)c1`, the CPE inhibition was 0.8% (inactive).

Turning to `C=CCOC(=O)C1=C[C@@H](c2coc3ccccc3c2=O)C[C@@H](OCCCCO)O1`, the CPE inhibition entry was “inactive”. To `Cc1ccc(C(=O)c2cnc3cc4c(cc3c2S(=O)(=O)c2ccccc2)OCCO4)cc1` belongs 6.29% (inactive). Regarding `C[C@@]12C(=O)Nc3ccc(F)cc3C(=O)N1[C@H]1c3cc(Br)ccc3OC[C@@H]1[C@@H]2c1ccccc1`, the CPE inhibition is 6.78% (inactive). Take `O=C(N/N=C\c1ccc(-c2ccccc2[N+](=O)[O-])o1)C1COc2ccccc2O1` (stereo unspecified): the CPE inhibition is 0.26% (inactive).

As to `O=C1NC(=O)C(CC(=O)N(Cc2cccs2)C2(C(=O)NC3CCCC3)CCCCC2)N1` (stereo unspecified), the CPE inhibition is 0.025% (inactive).

Turning to `CCOC(=O)c1c(NC(=O)CSC(=S)N2CCOCC2)sc(C)c1C`, the CPE inhibition was 0.065% (inactive). The same measure for `CC(C)CC(=O)NC(c1ccccc1Cl)c1c(O)ccc2ccccc12` (stereo unspecified): 69% (active); for `O=C(Nc1ccc(Cl)cc1)c1cccc(N2C(=O)C3C4CCC(C4)C3C2=O)c1` (stereo unspecified): 2.71% (inactive).

As for `COCCn1c(=NC(=O)c2nc3ccccc3s2)sc2cc(S(C)(=O)=O)ccc21`, the CPE inhibition was 6.63% (inactive). For the molecule `CC1=CN2C(=N)/C(=C/c3ccc(Sc4ccc(C)cc4)o3)C(=O)N=C2S1`, the CPE inhibition was 9.52% (inactive). Consider `COc1ccc2c(C)cc(Sc3nnnn3-c3ccccc3)nc2c1`, for which the CPE inhibition is 3.01% (inactive).

Consider `COC(=O)c1ccc(CSc2nnc(NC(=O)C3CC(=O)N(Cc4ccc(C)cc4)C3)s2)cc1` (stereo unspecified), for which the CPE inhibition was 0.19% (inactive). Regarding `CCOC(=O)C1=C(C)NC(=S)NC1/C=C/c1ccccc1` (stereo unspecified), the CPE inhibition result was “inactive”. In the case of `CN(CC(=O)Nc1ccc(Cl)c(Cl)c1)C(=O)/C=C/c1ccc(F)cc1`, the CPE inhibition is 0.95% (inactive). As for `COC(=O)C1=C(C)N(Cc2ccccc2)C(=O)N[C@H]1c1cccc(F)c1`, the CPE inhibition was 0.125% (inactive).

Take `COc1cccc(SCc2noc(C(=O)NCCC(C)C)c2C(=O)NCCC(C)C)c1`: the CPE inhibition was 23% (active).

Turning to `CC/C(=N\NC(=O)C(N)=O)c1ccccc1O`, the CPE inhibition result was “inactive”.

Take `COc1cc(OC)cc(-c2c(-c3ccc(F)cc3)c3cc(-c4cnc(OC)nc4)ccc3n2C)c1`: the CPE inhibition is 2.91% (inactive). To `Cc1cc(C)nc(NC(=NCCc2c[nH]c3ccccc23)NC(=O)Nc2ccccc2)n1` belongs 13.5% (active); to `CCOC(=O)c1c(C)[nH]c(C(=O)N/N=C\c2ccccc2Cl)c1C`, 3.76% (inactive). As to `CCOP(=O)(OCC)C(NC(=O)Nc1ccc(Cl)cc1)c1ccccc1` (stereo unspecified), the CPE inhibition is 0.17% (inactive). For the molecule `O=C(CSc1nc2ccccc2c(=O)n1-c1ccc(F)cc1F)c1c[nH]c2ccccc12`, the CPE inhibition is 2.1% (inactive). Turning to `Cc1ccccc1NC(=O)CSC1=NCCN1`, the CPE inhibition result is “inactive”. The same measure for `CC(C)CNC(=O)c1ccccc1NC(=O)/C=C/c1cccc([N+](=O)[O-])c1`: “inactive”. Take `CCN(Cc1ccccc1)C(=O)C1CCN(CC2CC=CCC2)CC1` (stereo unspecified): the CPE inhibition result is “inactive”.

In the case of `O=C(Nc1ccccc1)c1ccc(NCCc2ccccc2)c([N+](=O)[O-])c1`, the CPE inhibition is 13.8% (active).

As for `Cc1ccc(C=Nc2ccccc2C(=O)Nc2ccccc2)cc1`, the CPE inhibition was 0.36% (inactive). In the case of `O=C(Cc1ccc(Cl)cc1)Nc1cccc(S(=O)(=O)Nc2ccccc2F)c1`, the CPE inhibition is 0.29% (inactive). In the case of `CC(=O)Nc1ccc(OCC(O)CN2CCCCC2C)cc1` (stereo unspecified), the CPE inhibition is 0.255% (inactive). Consider `Cc1ccc(NS(=O)(=O)c2ccc(C3CCCCC3)cc2)cc1`, for which the CPE inhibition was 21.5% (active). To `COc1ccc(S(=O)(=O)N2CCOCC2)cc1NC(=O)c1cc2c(s1)CCCC2` belongs 0.62% (inactive). Regarding `C#CCNC(=O)C1=C[C@@H](c2ccc(C(F)(F)F)cc2)C[C@@H](OCc2ccc(CO)cc2)O1`, the CPE inhibition was 2.77% (inactive). Take `C/C(=N\NC(=S)NCCc1ccccc1)c1ccc(Cl)cc1`: the CPE inhibition is 1.61% (inactive). To `CCNc1ccc(C(=O)OCC(=O)NCc2ccc(C)cc2)cc1[N+](=O)[O-]` belongs 0.91% (inactive); to `Cc1cccc(Nc2nnc(SCC(=O)NC3CCCc4ccccc43)s2)c1C` (stereo unspecified), 14.5% (active). For the molecule `O=C1c2cccc(OCc3ccc(F)cc3)c2CCN1Cc1ccccc1`, the CPE inhibition was 11.8% (active). `Cc1cccc(-n2c(SCC(=O)Nc3ncc(Cl)cc3Cl)nc3ccccc32)c1`: the CPE inhibition was 13.7% (active). To `CC(C)CN(C(=O)CSc1nn(-c2ccc(Cl)cc2)c(=S)s1)C1CCS(=O)(=O)C1` (stereo unspecified) belongs 2.1% (inactive); to `COc1ccc(NC(=O)CCC(=O)c2cccs2)cc1S(=O)(=O)Nc1ccc(Cl)cc1`, 0.325% (inactive). The same measure for `COc1cccc(CN(C(=O)Cc2c[nH]c3ccccc23)C(C(=O)NC2CCCCC2)c2ccc(C)o2)c1` (stereo unspecified): 3.12% (inactive). For `CCOC(=O)CN1C(=O)N[C@@H](c2ccco2)C(C(C)=O)=C1C`, the CPE inhibition was 1.53% (inactive). Turning to `COc1ccc2[nH]c(=O)c(CN(Cc3cccs3)C(=S)Nc3cccc(C)c3)cc2c1`, the CPE inhibition was 9.5% (active). The same measure for `CCCNC(=S)N1CCN(C(c2ccccc2)c2ccccc2)CC1`: 9.31% (inactive); for `CN(C)S(=O)(=O)n1cnc([C@@H]2[C@H]3C(=O)OC[C@@H]3C[C@@]23N=CN(Cc2ccccc2)C3=O)c1`: 0.215% (inactive); for `Cc1ccc(CN2C(=O)C(CC(C)C)Nc3ncnc(N4CCN(c5ccccc5)CC4)c32)cc1` (stereo unspecified): 37.1% (active). `Cc1ccc(NC(=O)CSc2nnc(CNC(=O)C34CC5CC(CC(C5)C3)C4)n2-c2ccc(F)cc2)cc1`: the CPE inhibition was 5.74% (inactive).

As for `O=C(/C=C/c1ccc(Cl)cc1Cl)NCCSCc1ccccc1`, the CPE inhibition was 0.45% (inactive). Take `CCOC(=O)C1=C(C)N(CCCCCC(=O)O)C(=O)NC1c1cccc([N+](=O)[O-])c1` (stereo unspecified): the CPE inhibition is 0.825% (inactive). Consider `O=C(NC(=S)NC(c1ccccc1)c1ccncc1)c1ccccc1` (stereo unspecified), for which the CPE inhibition is 18.9% (active). With `CCOC(=O)c1c(NC(=O)C2(C)Cc3ccccc3C(=O)O2)sc2c1CCCC2` (stereo unspecified), the CPE inhibition was 4.8% (inactive). For `Cc1ccc(NC(=O)CNc2ccc(Cl)c(Cl)c2)cc1S(=O)(=O)N(C)C`, the CPE inhibition was 20.7% (active). `COC(=O)c1c(NC(C)=O)sc2c1CCCCC2`: the CPE inhibition was 0.285% (inactive). For the molecule `Cc1ccc(OCC(=O)Nc2ccccc2Sc2ccc(Cl)cc2)c([N+](=O)[O-])n1`, the CPE inhibition was 13.9% (active).

For `COc1ccccc1CNC(=O)C(Cc1c[nH]c2ccccc12)NC(=O)OCc1ccccc1` (stereo unspecified), the CPE inhibition was 6.32% (inactive). Take `CC1(C)C(C=C(Cl)Cl)C1C(=O)N(Cc1cccc(Cl)c1)C1CCS(=O)(=O)C1` (stereo unspecified): the CPE inhibition was 0.525% (inactive). `N#CC(C#N)=C1C=CC=CN1/C(=C\c1ccco1)C(=O)c1ccc(-c2ccccc2)cc1`: the CPE inhibition result is “inactive”. To `CC1(C)CC(=NOC(=O)c2ccccc2)CC(C)(C)N1O` belongs 3.8% (inactive).

Take `CCCCNC(=O)CCCCC(=O)N/N=C/c1cccc(Cl)c1`: the CPE inhibition is 0.96% (inactive). Consider `CC(Sc1nc(N)c2c3c(sc2n1)CSC(C)(C)C3)C(=O)Nc1ccccc1` (stereo unspecified), for which the CPE inhibition is 6.62% (inactive). Consider `CC1(C(=O)NCCc2c[nH]c3ccccc23)C=CCN1C(=O)c1ccccc1` (stereo unspecified), for which the CPE inhibition was 1.21% (inactive).

`COc1ccc(C2=NN(C(=O)CSc3nc4ccccc4s3)C(c3ccc(OC)cc3)C2)cc1` (stereo unspecified): the CPE inhibition was 2.96% (inactive). On to `COc1cc(CN(C2CCCCC2C)S(=O)(=O)c2ccc(S(=O)(=O)NC3CC3)cc2)cc(OC)c1OC` (stereo unspecified), for which the CPE inhibition is 19.9% (active).
